# Most compounds without a hit are left out; they make up all but 4.5% or so of the library.
# Mdm2 MdmX PPI: disrupts the human Mdm2-MdmX interaction; O15151+Q00987; SaOS-2 split-luciferase Mdm2/MdmX complementation, luminescence; inhibition, % at 8 µM; 330,000 tested, 3% active; AID 485346;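 active = inhibition of at least 50% at 8 µM in the primary screen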
# Target sequence (O15151 whole entry, looked up): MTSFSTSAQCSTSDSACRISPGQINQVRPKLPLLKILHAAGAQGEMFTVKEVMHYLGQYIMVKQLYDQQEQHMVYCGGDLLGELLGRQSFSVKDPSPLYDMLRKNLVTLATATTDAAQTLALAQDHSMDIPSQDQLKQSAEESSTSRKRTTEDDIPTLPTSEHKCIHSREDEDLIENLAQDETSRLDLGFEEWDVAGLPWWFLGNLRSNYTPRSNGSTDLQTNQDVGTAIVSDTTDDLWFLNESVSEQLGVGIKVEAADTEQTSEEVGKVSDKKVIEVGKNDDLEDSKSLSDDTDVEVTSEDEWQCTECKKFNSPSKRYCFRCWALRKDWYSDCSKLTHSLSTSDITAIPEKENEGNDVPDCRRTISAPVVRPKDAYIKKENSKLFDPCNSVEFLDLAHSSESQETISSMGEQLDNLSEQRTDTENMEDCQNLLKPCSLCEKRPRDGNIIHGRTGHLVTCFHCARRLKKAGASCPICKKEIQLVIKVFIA
# Target sequence (Q00987 whole entry, looked up): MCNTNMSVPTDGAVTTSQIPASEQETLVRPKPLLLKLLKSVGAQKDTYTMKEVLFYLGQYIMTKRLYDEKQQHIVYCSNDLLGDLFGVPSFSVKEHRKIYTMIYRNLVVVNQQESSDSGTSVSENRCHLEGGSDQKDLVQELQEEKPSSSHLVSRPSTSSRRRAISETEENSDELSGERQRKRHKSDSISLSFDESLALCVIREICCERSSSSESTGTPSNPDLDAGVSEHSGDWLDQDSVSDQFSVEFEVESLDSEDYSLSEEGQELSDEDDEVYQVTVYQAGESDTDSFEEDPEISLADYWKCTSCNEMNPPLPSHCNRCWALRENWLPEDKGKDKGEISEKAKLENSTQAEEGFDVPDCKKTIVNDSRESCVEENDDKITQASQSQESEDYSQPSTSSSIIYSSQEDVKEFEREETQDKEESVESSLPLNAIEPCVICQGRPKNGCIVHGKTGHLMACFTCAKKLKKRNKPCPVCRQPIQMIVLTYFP
# CSC inhib: cancer stem cell inhibition | cancer stem cell-like cells viability, luminescence | inhibition, % at 7.5 µM | 300,000 tested, 1.1% active | AID 2717; in the data active = inhibition above about 75%; tested in HMLE shEcad cells
# 697 NFkB inh: inhibitors of the PMA/ionomycin-induced NF-kB reporter in 697 B cells; inhibition, % at 4 µM; 330,000 tested, 0.33% active; AID 435022; 697 B-cell NF-kB luciferase reporter, 16 h; in the data active = inhibition above about 35%
# Gli-Sufu block: blocks Gli-Sufu signaling in a luciferase reporter; Sufu-KO-LIGHT fibroblasts, Gli luciferase reporter luminescence; inhibition, % at 5 µM; 340,000 tested, 0.74% active;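 active = inhibition above about 55%, limit read from the data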;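 also: 0% = DMSO-treated cells and 100% = wells with medium but no cells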
# Jurkat NFkB inh: inhibitors of the PMA/ionomycin-induced NF-kB reporter in Jurkat cells; PMA/ionomycin-induced NF-kB luciferase reporter, luminescence; 330,000 tested, 0.53% active; AID 435003; inhibition, % at 4 µM; in the data active = inhibition above about 50%
# aSyn 5UTR inh: 5' untranslated region of α-synuclein, MLPCN primary screen | alpha-synuclein 5'UTR reporter, inhibitor activity | inhibition, % (tested at 7.5 µM) | 300,000 tested, 0.82% active; in the data active = inhibition above about 60%;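 also: H4 neuroglioblastoma cells stably carrying SNCA 5'UTR luciferase fusion; 0% = DMSO wells and 100% = positive control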
# Gli-Sufu confirm: confirmation of Gli-SUFU pathway antagonists | shares compounds with Gli-Sufu block | Sufu-KO-LIGHT cells, Gli luciferase reporter, luminescence | inhibition, % at 5 µM | 2,500 tested, 40% active;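 active = mean inhibition at 5 µM reaching about 45%, limit read from the data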;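 also: plate controls were DMSO-treated cells for no effect and wells lacking cells for full effect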
# Gli cytotox: cytotoxic in Gli-SUFU antagonist counter-screen; Sufu-KO-LIGHT cells cytotoxicity, ATP luminescence; shares compounds with Gli-Sufu block; cytotoxicity, % at 5 µM; 2,500 tested, 32% active;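 active = mean cytotoxicity at 5 µM above about 25%, limit read from the data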;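 also: cells exposed to compound overnight for roughly 16 to 18 hours; plate controls were DMSO wells with cells for no effect and medium without cells for full effect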
# Wnt3a cs: counter-screen for Gli-SUFU antagonists: Wnt3a reporter inhibition | shares compounds with Gli-Sufu block | Wnt-LIGHT cells, Wnt3a-driven luciferase reporter, luminescence | inhibition, % at 6.25 µM | 2,500 tested, 20% active;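 active = mean inhibition above about 25%, limit read from the data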
# An asterisk follows results filed as active; . = no result shown.
SMILES,Mdm2 MdmX PPI,CSC inhib,697 NFkB inh,Gli-Sufu block,Jurkat NFkB inh,aSyn 5UTR inh,Gli-Sufu confirm,Gli cytotox,Wnt3a cs
Cc1ccccc1CNC(=O)CCNS(=O)(=O)c1ccc(OC(F)(F)F)cc1,15,8,8,94*,-1,.,12,23,-26
CCCc1nc(SCC(=O)Nc2nnc(CC)s2)c2c(=O)n(C)c(=O)n(C)c2n1,46,-5,-39,66*,16,27,50*,23,6
CN1CCN(C2=Cc3ccccc3Sc3cc(F)ccc32)CC1,23,18,-10,24,-9,0,.,.,.
COCCCN(C(=O)CSCc1c(C)noc1C)c1c(N)n(Cc2ccccc2)c(=O)[nH]c1=O,16,-8,15,2,3,-14,.,.,.
COc1ccc(NC(=O)Nc2nnc(Cc3ccc(F)cc3)s2)cc1,35,26,-5,-1,-24,-35,.,.,.
O=C(COC(=O)CSc1ccc(F)cc1)NCC1CCCCC1,11,-4,-4,95*,-19,8,30,16,-6
O=C(Nc1ccc(C(=O)NC2CCCCC2)cc1)c1cccnc1,11,0,-19,55*,-6,15,31,3,-7
CC(=O)C(=Nc1ccccc1Cl)NNc1ccc(Cl)cc1,0,27,-3,-18,-5,-10,.,.,.
Cc1ccc(-n2ncc3c(N4CCCC4)ncnc32)c(C)c1,-9,-6,-43,-29,-25,-114,.,.,.
COc1ccc(-c2cn(-c3ccc(Br)cc3)c3[n+]2CCS3)cc1,33,30,-20,74*,11,5,76*,24,61*
CCN1CCS/C1=C\C=C\C1=[N+](CC)CCS1,.,.,.,81*,.,19,87*,34*,50*
COc1ccccc1NS(=O)(=O)c1cccc(C(=O)NC2CCN(Cc3ccccc3)CC2)c1,26,-2,-23,54,45,83*,57*,27*,-1
Cc1ccc(N(C)S(=O)(=O)c2cc(-c3cnc(C4CC4)o3)ccc2C)cc1,40,40,-10,-5,15,9,.,.,.
CCN=c1scc(-c2ccc(F)cc2)n1/N=C/c1ccccn1,-175,3,-167,-13,-92,-73,.,.,.
C[C@H](CO)N1C[C@H](C)[C@@H](CN(C)S(=O)(=O)c2cn(C)cn2)Oc2ccc(NC(=O)Nc3ccccc3)cc2C1=O,5,-10,7,96*,-1,.,12,3,-47
Nc1ccc(Cn2ccc3c4c(N)nc(N)nc4ccc32)cc1,.,.,.,61*,.,.,58*,17,41*
CCOC(=O)c1ccc(NC(=O)CSc2nnc(CNC(=O)c3ccccc3F)o2)cc1,11,-4,2,96*,13,-3,17,-9,11
C#CCOCCOCCOCCNc1nc(N2CCN(C(=O)[C@H](CCCCN)n3cc([C@@H](N)C(C)CC)nn3)CC2)nc(N2CCN(C(=O)[C@H](Cc3cc4ccccc4[nH]3)n3cc([C@@H](N)CC(C)C)nn3)CC2)n1 (some centres undefined),-2,-3,-49,-1,-67,-7,.,.,.
O=C1NC[C@H](c2ccccc2)OC(=O)[C@@H](Cc2ccc(F)cc2)CC/C=C/C[C@@H]1CC(=O)N(CCO)Cc1ccccc1,7,-5,2,16,6,.,.,.,.
O=C(COC(=O)c1cc(-c2cccc(Br)c2)nc2ccccc12)NCC1CCCO1 (centres undefined),-20,5,12,-10,7,-34,.,.,.
CCCc1cc(=O)oc2cc(C)cc(OCC(=O)O)c12,0,-16,8,100*,-12,3,5,-5,-9
Cc1cc(C(=O)COc2cccnc2[N+](=O)[O-])c(C)n1Cc1cccs1,-9,16,13,71*,5,1,28,21,49*
O=c1cc(-c2ccccc2Cl)oc2cccc(O)c12,9,-4,3,-32,-19,-50,.,.,.
CN(Cc1ccc(OCC(O)CN2CCCCC2)cc1)Cc1ccnc2ccccc12 (centres undefined),.,.,.,65*,.,-8,46*,21,11
